Records with an inconclusive call do not appear. Calls of active or inactive are those of the source. Calls come from the whole dose curve; as a rule, active = well fitted curve in the direction sought with a large enough effect in the repeat runs; inconclusive = weak or mixed curves; inactive = no such curve, though single readings can be large; an effect the other way counts as inactive or inconclusive.
Experiment: qHTS assay to identify small molecule HDAC inhibitors (AID 1259364); note: top concentration of the series differs between compounds; nearly all actives have a fitted effect of over 45% in size
Details: HCT-116 HDAC-Glo I/II luminescence, 2 h; series mostly up to 92.4 µM; activity change, negative = inhibition: at the top concentration
In short: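 Endogenous HDAC class I/II activity was measured in wild-type HCT-116 cells by HDAC-Glo luminescence after 2 h compound treatment.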
% is set by controls: 0 for no effect and ±100 for the full control effect.

Compound | activity change, negative = inhibition
CCO[Si](C)(C)OCC | 3.57% (inactive)
CCCC(C)CCC(C)=O (configuration not stated) | 3.74% (inactive)
CCC(C)c1ccccc1 (configuration not stated) | 4.92% (inactive)
c1cc[nH]c1 | 2.61% (inactive)
COc1ccc(-n2nc(CCC(=O)N(C)O)cc2-c2ccc(Cl)cc2)cc1 | -0.258% [at 42.5 µM] (inactive)
Cc1cccc(N(C)C)c1 | -4.39% (inactive)
C=CC(C)(CCC=C(C)C)OC(=O)/C=C/c1ccccc1 (configuration not stated) | -9.5% (inactive)
CO[Si](CCC1CCC2OC2C1)(OC)OC (configuration not stated) | -3% (inactive)
CCCCCCCC(=O)OCC | 1.74% (inactive)
Oc1ccc(-c2ccccc2)c(Cl)c1 | -13.7% (inactive)
O=Cc1ccc(F)cc1 | -0.482% (inactive)
NC(=O)C(=O)N/N=C/c1ccc([N+](=O)[O-])o1 | -5.14% [at 42.5 µM] (inactive)
COc1nccnc1CC(C)C | -1.22% (inactive)
C=CC/C=C/C/C=C/C/C=C/C | 4.29% (inactive)
O=c1cccc[nH]1 | 0.442% (inactive)
CCOC(OCC)C(=O)c1ccccc1 | -0.693% (inactive)
O=S(=O)(O)c1cc(S(=O)(=O)O)c2ccc3c(S(=O)(=O)O)cc(S(=O)(=O)O)c4ccc1c2c43 | 4.2% [at 19 µM] (inactive)

Experiment: qHTS assay to identify small molecule HDAC inhibitors - cell viability counter screen (AID 1259365); note: nearly all actives have a fitted effect of over 50% in size; note: potency is the fitted concentration of half-maximal effect
Details: HCT-116 viability, CellTiter-Glo ATP luminescence, 2 h; series mostly up to 92.4 µM; activity change, negative = cytotoxicity: at the top concentration
In short: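 Viability readout: CellTiter-Glo luminescence. Wild-type HCT-116 cells, 2hr compound treatment following overnight attachment at 37 C.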

Compound | activity change, negative = cytotoxicity | Potency
CCCCCCCCCCCCCCCCCO | 1.77% [at 19 µM] (inactive) | –
OCCCCl | -0.731% (inactive) | –
NC(=O)c1ccccc1N | 0.217% (inactive) | –
COc1cc(C(C)C)c2c(c1)S(=O)(=O)N(COc1cc(=O)n3cccc(OCCN4CCCCC4)c3n1)C2=O | -0.608% [at 19 µM] (inactive) | –
CCCCCCS | 0.739% (inactive) | –
COc1ccccc1C=O | -4.14% (inactive) | –
CCN=C1C=CC(=C(c2ccc(N(CC)CC)cc2)c2ccc(N(CC)CC)cc2)c2ccccc21 | – | 34.2 µM (active)
c1ccc2c(c1)CCC2 | 1.26% (inactive) | –
Cc1cccc(C)n1 | -0.956% (inactive) | –
CCOCOCC | 3.31% (inactive) | –
C/C=C/CO | -0.311% (inactive) | –
O=CC1CC1 | -8.64% (inactive) | –
CCCCCCCOC(=O)c1ccccc1C(=O)OCCCCCCC | -5.3% (inactive) | –
CC1CCCCC1 | 3.44% (inactive) | –
CCCSS/C(CCO)=C(\C)N(C=O)Cc1cnc(C)nc1N | 5.35% [at 42.5 µM] (inactive) | –
CCCCN(C)C | -0.0033% (inactive) | –
CC(=O)OC1CCCCC1 | 1.46% (inactive) | –
CCO[Si](C)(C)OCC | -0.756% (inactive) | –

Compound | activity change, negative = cytotoxicity | Potency
CCCC(C)CCC(C)=O (configuration not stated) | 1.92% (inactive) | –
CCC(C)c1ccccc1 (configuration not stated) | 1.11% (inactive) | –
c1cc[nH]c1 | 2.42% (inactive) | –
COc1ccc(-n2nc(CCC(=O)N(C)O)cc2-c2ccc(Cl)cc2)cc1 | 6.11% [at 42.5 µM] (inactive) | –
CCOB(OCC)OCC | 3.19% (inactive) | –
Cc1cccc(N(C)C)c1 | 2.07% (inactive) | –
C=CC(C)(CCC=C(C)C)OC(=O)/C=C/c1ccccc1 (configuration not stated) | -11.4% (inactive) | –
CO[Si](CCC1CCC2OC2C1)(OC)OC (configuration not stated) | 2.51% (inactive) | –
CCCCCCCC(=O)OCC | 5.41% (inactive) | –
Oc1ccc(-c2ccccc2)c(Cl)c1 | -9.3% (inactive) | –
O=Cc1ccc(F)cc1 | 9.44% (inactive) | –
NC(=O)C(=O)N/N=C/c1ccc([N+](=O)[O-])o1 | 8.79% [at 42.5 µM] (inactive) | –
COc1nccnc1CC(C)C | -1.72% (inactive) | –
C=CC/C=C/C/C=C/C/C=C/C | 2.23% (inactive) | –
O=c1cccc[nH]1 | 2.23% (inactive) | –
CCOC(OCC)C(=O)c1ccccc1 | 1.01% (inactive) | –
O=S(=O)(O)c1cc(S(=O)(=O)O)c2ccc3c(S(=O)(=O)O)cc(S(=O)(=O)O)c4ccc1c2c43 | 1.04% [at 19 µM] (inactive) | –
